From the supplement of paper PMC6555819 come the findings set out here.

What all share (test): PBM binding z-score (relative to random genomic background probes); higher = stronger binding; sequences stand for … in GC…GCGATTGACAGCGTAGAATGAAGG
The subject of test [1] is FXR:RXRa (NR concentration 270 nM, RXRa partner concentration 90 nM). In short, it runs like this: (§1)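 For binding z-scores, the reference was random background probes on custom Agilent 4×180K protein-binding microarrays. These arrays were incubated 1 h with ligand-free nuclear receptor dimers in PBS pH 7.4, 2% milk, 0.02% Triton X-100, 1 mM DTT, 0.2 mg/mL BSA and 0.4 mg/ml salmon testes DNA. Fluorescence was scanned after antibody detection of each partner (one per run) and regression-normalized.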

Test [2] deals with LXRa:RXRa (NR concentration 270 nM, RXRa partner concentration 90 nM). In short, it runs like this:
as §1

Test [3] deals with LXRa homodimer (NR concentration 270 nM). The gist of the method: as §1
Test [4] has as its system LXRb:RXRa (NR concentration 270 nM, RXRa partner concentration 90 nM). The gist of the method:
as §1

Test [5] concerns LXRb homodimer (NR concentration 270 nM). The gist of the method:
as §1

Test [6] deals with PPARa:RXRa (NR concentration 270 nM, RXRa partner concentration 90 nM). In short, it runs like this: as §1
The subject of test [7] is PPARg:RXRa (NR concentration 180 nM, RXRa partner concentration 90 nM). The gist of the method: as §1
Test [8] concerns PPARg:RXRa 270nM:90nM, anti-RXR (NR concentration 270 nM, RXRa partner concentration 90 nM). The gist of the method: as §1
Test [9] relates to PPARg:RXRa 30nM:10nM, anti-RXR (NR concentration 30 nM, RXRa partner concentration 10 nM). In short, it runs like this:
as §1

For test [10], the system named is PPARg:RXRa 90nM:30nM, anti-RXR (NR concentration 90 nM, RXRa partner concentration 30 nM). In short, it runs like this: as §1
In test [11] the test system is PPARg:RXRa DBDmut IVT, anti-RXR (DBD mutation: RXRa K156A/R161A, NR concentration 270 nM, RXRa partner concentration 90 nM). In short, it runs like this:
as §1

For test [12], the system named is PPARg:RXRa IVT, anti-PPARg (NR concentration 270 nM, RXRa partner concentration 90 nM). The gist of the method:
as §1

Test [13] has as its system PPARg DBDmut:RXRa IVT, anti-PPARg (DBD mutation: PPARg1 K132A/R137A, NR concentration 270 nM, RXRa partner concentration 90 nM). The gist of the method:
as §1

For test [14], the system named is PPARg DBDmut IVT, anti-PPARg (DBD mutation: PPARg1 K132A/R137A, NR concentration 270 nM). The gist of the method: as §1
The subject of test [15] is PPARg homodimer (NR concentration 180 nM). The gist of the method: as §1
In test [16] the test system is PXR:RXRa (NR concentration 270 nM, RXRa partner concentration 90 nM). In short, it runs like this: as §1
Test [17] concerns PXR homodimer (NR concentration 270 nM). The gist of the method:
as §1

Test [18] has as its system RARa:RXR (NR concentration 270 nM, RXRa partner concentration 90 nM). In short, it runs like this: as §1
Test [19] has as its system RARa homodimer (NR concentration 270 nM). In short, it runs like this:
as §1

Test [20] deals with RARb:RXRa (NR concentration 270 nM, RXRa partner concentration 90 nM). In short, it runs like this: as §1

On to CAAACTGGGTCAAAGGTCAAAGTCGAGCCAACCA, for which the PBM binding z-score amounted to 7.83 in [1]; 7.07 in test [2]; 4.88 in test [3]; 6.89 in test [4]; 2.4 in test [5]; 7.41 in test [6]. For the same sequence, the PBM binding z-score worked out at 14.1 in test [7]; 11.2 in test [8]; 13.5 in test [9]; 13 in test [10]; 8.32 in [11]; 8.37 in [12]. Moreover, the PBM binding z-score in test [13] was 2.08; in [14] it was 2.33; in test [15] it was 4.84; in test [16] it was 6.91; in test [17], 2; in test [18], 8.83. Moreover, the PBM binding z-score turned out to be 2.4 in test [19] and 5.44 in test [20].

CAAACTAGGTCACCAGAAGGTCAAAGTCCGCATG: the PBM binding z-score came to 6.14 in [1]; 6.04 in [2]; 4.65 in test [3]; 5.24 in test [4]; 1.41 in [5]; 6.22 in test [6]. The PBM binding z-score amounted to 9.74 in test [7]; 7.94 in [8]; 6.18 in [9]; 7.98 in test [10]; 8.93 in test [11]; 9 in test [12]. Besides, the PBM binding z-score in test [13] was determined as 4.64; in test [14], 2.7; in test [15] it was 9.04; in test [16] it was 5.96; in [17], 2.47; in test [18], 7.6. In addition, the PBM binding z-score in [19] amounted to 3.53; in [20] it was 5.18.

As for ACTATTAGTTCACTTAGGGCAACCGATACGACGC, the PBM binding z-score in [1] worked out at 1.66; in test [2] it was 0.968; in [3], 0.685; in [4] it was 0.657; in test [5], 0.81; in test [6], 0.893. Further, the PBM binding z-score was 1.04 in [7]; 0.566 in test [8]; 0.591 in [9]; 0.169 in test [10]; 0.466 in [11]; 0.672 in test [12]. Further, the PBM binding z-score in [13] stood at 1.13; in test [14], 1.63; in test [15], 0.741; in [16], 1.86; in test [17], 5.76; in test [18] it was 0.774. Also, the PBM binding z-score was found to be 0.399 in [19] and 2.35 in [20].

As for TGAATGAGGTTAAAGATCAGGGATCGTGGCGTCG, the PBM binding z-score in test [1] was 2.72; in test [2], 2.32; in [3] it was -0.45; in test [4], 1.43; in test [5], 0.3; in test [6], 4.23. The PBM binding z-score stood at 5.54 in [7]; 6.39 in test [8]; 4.69 in test [9]; 6.83 in [10]; 2.1 in test [11]; 3.36 in test [12]. The PBM binding z-score is 0.927 in test [13]; 0.328 in test [14]; 2.57 in test [15]; 1.75 in [16]; -0.845 in test [17]; 3.09 in [18]. Besides, the PBM binding z-score was -0.37 in test [19] and 1.85 in test [20].

As for ATCGAAAGGTCGAAGGTGAGGATACCCACCCGAA, the PBM binding z-score in [1] stood at 4.08; in [2], 3.68; in [3] it was 0.155; in test [4], 2.73; in test [5] it was 0.724; in test [6], 4.69. Further, the PBM binding z-score in test [7] was 4.61; in test [8], 5.07; in [9] it was 2.25; in [10] it was 4.11; in test [11], 0.202; in test [12] it was 2.45. Besides, the PBM binding z-score in test [13] amounted to 0.792; in test [14], 0.619; in test [15], 1.6; in [16], 3.14; in test [17] it was 0.0224; in [18], 4.45. In addition, the figures for the PBM binding z-score in test [19] and in [20] were 0.541 and 3.66, respectively.

Regarding AGGATGAGGTTATTAAGATCAGGGAATTGCGGTC, the PBM binding z-score worked out at 2.1 in test [1]; 1.84 in [2]; 0.789 in test [3]; 1.65 in [4]; 0.764 in [5]; 2.29 in test [6]. In addition, the PBM binding z-score in test [7] was 1.06; in [8] it was 1.24; in test [9], 0.391; in [10] it was 0.788; in test [11], 0.511; in test [12], 0.741. For the same sequence, the PBM binding z-score in test [13] came to 0.904; in test [14], 0.665; in test [15], 1.83; in test [16], 1.69; in test [17] it was 1.82; in [18], 1.53. Besides, the PBM binding z-score in test [19] was found to be 0.954; in test [20], 1.72.

Take CCTGCTAGGTCAATTGTCAGCTAAAGCAGCTCGC: the PBM binding z-score in test [1] is 2.8; in test [2], 2; in [3], 0.111; in test [4], 1.6; in test [5], 0.259; in test [6], 2.77. Further, the PBM binding z-score in [7] was 1.83; in test [8] it was 2.46; in test [9] it was -0.128; in test [10], 1.54; in test [11] it was 4.15; in [12], 3.14. Further, the PBM binding z-score in test [13] is -0.356; in test [14] it was -0.703; in test [15] it was 0.436; in [16] it was 0.762; in test [17], -0.49; in [18], 1.34. Also, the PBM binding z-score was -0.799 in test [19] and 3.53 in test [20].
